Six1-Eya2 inh: inhibitors of human Six1/Eya2 interaction. AlphaScreen GST-Six1/His-Eya2 binding, biochemical; active compounds read low. activity change, % (no concentration beside the values). Q15475+O00167. AID 651725. hit rate 0.56% among 360,000
Target sequence (O00167 whole entry, looked up): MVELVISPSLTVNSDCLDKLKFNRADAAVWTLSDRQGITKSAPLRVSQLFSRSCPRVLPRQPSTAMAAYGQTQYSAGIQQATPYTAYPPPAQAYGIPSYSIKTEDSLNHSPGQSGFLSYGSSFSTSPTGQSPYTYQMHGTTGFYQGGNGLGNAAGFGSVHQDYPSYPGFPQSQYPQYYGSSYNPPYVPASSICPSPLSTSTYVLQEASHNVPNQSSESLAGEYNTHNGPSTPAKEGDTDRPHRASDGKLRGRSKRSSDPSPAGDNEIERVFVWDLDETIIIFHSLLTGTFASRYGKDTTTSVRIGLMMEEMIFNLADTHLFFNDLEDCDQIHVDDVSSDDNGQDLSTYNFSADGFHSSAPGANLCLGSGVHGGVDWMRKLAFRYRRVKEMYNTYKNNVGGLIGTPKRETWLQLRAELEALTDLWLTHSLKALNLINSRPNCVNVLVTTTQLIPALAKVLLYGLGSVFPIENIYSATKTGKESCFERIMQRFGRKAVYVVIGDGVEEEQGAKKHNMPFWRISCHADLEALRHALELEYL
Target sequence (Q15475 whole entry, looked up): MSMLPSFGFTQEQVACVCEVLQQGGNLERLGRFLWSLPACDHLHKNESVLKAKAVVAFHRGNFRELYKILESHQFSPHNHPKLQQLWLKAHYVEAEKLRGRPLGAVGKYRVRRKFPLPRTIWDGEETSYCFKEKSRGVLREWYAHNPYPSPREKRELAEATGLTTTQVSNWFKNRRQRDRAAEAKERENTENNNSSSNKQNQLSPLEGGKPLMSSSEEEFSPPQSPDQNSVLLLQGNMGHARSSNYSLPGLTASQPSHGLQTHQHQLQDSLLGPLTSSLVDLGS
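Compounds are tested against tagged Six1 and Eya2 proteins bridged by glutathione donor and nickel acceptor beads; after a one-hour incubation at 37 °C without light, AlphaScreen emission is recorded.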
CtBP-E1A blk: blocks the CtBP interaction with E1A. AID 651724. activity change, % (no concentration beside the values). AlphaScreen GST-E1A/His-CtBP binding, 1536-well; active compounds read low. hit rate 0.49% among 340,000
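GST-E1A and His-tagged CtBP (125 nM each as 5X stock) were preincubated with pin-transferred compound for 2 h at 37 °C in the dark, then glutathione donor and nickel acceptor beads were added for 1 h before AlphaScreen reading.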
Mito fusion act: mitochondrial division inhibition or fusion activation. S. cerevisiae fusion-defective mutant growth rescue, CellTiterGlo 48 h. Potency, µM (series often up to 46.1 µM), usual class: activators. hit rate 0.23% among 320,000. AID 485298; active = well fitted activation curve with a large enough effect; inconclusive = small, poorly fitted or top-dose-only effect; inactive = no such curve, though single readings can be large or run the other way; also: nearly all actives have a fitted effect of over 45% in size
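Read-out: ATP-based luminescence (CellTiterGlo, 10 min ambient) reporting growth of fusion-defective ts yeast after 48 hours at 37C on glycerol/ethanol YPEG medium in the presence of compound.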
MBNL1 CUG block: MBNL1-poly(CUG) RNA binding inhibition; Q9NR56; TR-FRET MBNL1-His/biotin-(CUG)12 binding, 665/545 ratio; Potency, µM (highest dose often 57.5 µM), actives largely listed as inhibitors; hit rate 0.036% among 280,000; active = well fitted inhibition curve with a large enough effect in the signal ratio, with a control signal flat, not every such curve was filed as active; inconclusive = small, poorly fitted or top-dose-only effect, or effect the other way, or a change in a side signal; inactive = no such curve, though single readings can be large or run the other way; the % refers to the signal ratio
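MBNL1-His + Biotin-(CUG)12, cpd titration 92 nM–58 uM; Tb anti-His Ab 0.055 ng/ul, SA-XL665 5 nM (final); 60 min RT; ratiometric 665/545 nm, Ex 340 nm; normalized to buffer and full-complex controls.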
uPA generation: blocks generation of uPA at the cell surface; Potency, µM (series often up to 38.3 µM), most hits filed as inhibitors; hit rate 0.31% among 330,000; cell surface uPA generation assay, qHTS; active = well fitted inhibition curve with a large enough effect; inconclusive = small, poorly fitted or top-dose-only effect; inactive = no such curve, though single readings can be large or run the other way; tested in mouse RAW 264.7 cells; also: nearly all actives have a fitted effect of over 55% in size
Hits are given with their value; ! = not active in a repeat; [ ] = remark or other dose. Sampled rows, rich in hits. Any-hit rate of the full collection: about 1.1%. Rule as the data show it, unless noted: active = activity change below about -65%; inconclusive = mostly about -30% to -63%; inactive = weaker than that.

`COC(=O)[C@@]1(Cc2ccc(F)cc2)[C@H]2c3cc(C(=O)N(C)C)n(CCc4c[nH]c5ccc(O)cc45)c3C[C@H]2CN1C(=O)c1ccccc1` gave Six1-Eya2 inh inactive and CtBP-E1A blk inactive.
For O=C1C(NS(=O)(=O)c2cccs2)=C(N2CCN(c3cccc(C(F)(F)F)c3)CC2)C(=O)c2ccccc21 the results were Six1-Eya2 inh -68, CtBP-E1A blk -80, Mito fusion act inactive, MBNL1 CUG block inconclusive and uPA generation inactive.
Screening O=C(CN1CC(=O)Oc2ccccc21)OCC(=O)c1ccc(F)cc1 returned Six1-Eya2 inh -75.2, CtBP-E1A blk inconclusive, Mito fusion act inconclusive, MBNL1 CUG block inactive and uPA generation inactive.
For COc1cc(/C=N/NC(=O)c2sc(N)c(C#N)c2C)cc(Br)c1O the results were Six1-Eya2 inh -67, CtBP-E1A blk -77, Mito fusion act inactive, MBNL1 CUG block inconclusive and uPA generation inactive.
Screening Cc1ccccc1S(=O)(=O)NC(=O)C1(C)CCN1C(=O)CC(c1ccccc1)c1ccccc1 (stereo not given) returned Six1-Eya2 inh inactive and CtBP-E1A blk inactive.
Screening CCC(=O)c1ccc(OC(=O)c2cccs2)cc1 returned Six1-Eya2 inh inconclusive, CtBP-E1A blk inactive and uPA generation inactive.
For COc1ccc(/C=N/NC(=O)c2ccncc2)cc1Cn1nc([N+](=O)[O-])c(Br)c1C the results were Six1-Eya2 inh -69, CtBP-E1A blk inconclusive, Mito fusion act inactive, MBNL1 CUG block inconclusive and uPA generation inactive.
`CC1=C(C(=O)N2CCCCCC2)CC(CC(=O)NC(c2ccccc2)c2ccccc2)C(=O)N1CCC1=CCCCC1` (stereo not given) gave Six1-Eya2 inh inactive and CtBP-E1A blk inactive.
Screening O=C(Nc1cccn(Cc2cccc(F)c2)c1=O)NC1CCCCC1 returned Six1-Eya2 inh inactive, CtBP-E1A blk inactive, Mito fusion act inactive, MBNL1 CUG block inactive and uPA generation inactive.
Screening Cc1ccc(S(=O)(=O)N2CCC(C(=O)OCC(=O)N3C(C)CCCC3C)CC2)cc1C (stereo not given) returned Six1-Eya2 inh inactive and CtBP-E1A blk inactive.
For C#Cc1ccc(CN2CCC(Oc3ccc(C(=O)NCc4ccccn4)cc3)CC2)cc1 the results were Six1-Eya2 inh inactive, CtBP-E1A blk inactive, Mito fusion act inactive, MBNL1 CUG block inactive and uPA generation inactive.
`CCOC(=O)C(NCc1ccccn1)(NC(=O)c1cccnc1)C(F)(F)F` (stereo not given) gave Six1-Eya2 inh -82.6, CtBP-E1A blk inactive, Mito fusion act inactive, MBNL1 CUG block inactive and uPA generation inactive.
`COC(=O)[C@@]12CCCCN1[C@H](c1ccc(-c3ccccc3)cc1)[C@H]1C(=O)N(C)C(=O)[C@H]12` gave Six1-Eya2 inh inactive, Mito fusion act inconclusive and uPA generation inactive.
O=S(c1cc(Cl)cc(Cl)c1O)c1cc(Cl)cc(Cl)c1O was read as Six1-Eya2 inh -92 and CtBP-E1A blk inactive.
Screening COc1cc2ncnc(Nc3cccc(Cl)c3)c2cc1OC returned Mito fusion act 3.3µM! and MBNL1 CUG block inactive.
For NCC(=O)Nc1ccc(Cl)cc1C(=O)c1ccc[nH]1 the results were Six1-Eya2 inh -81.3, Mito fusion act inactive, MBNL1 CUG block inactive and uPA generation inactive.
Screening COc1ccc(-c2nc3ccccn3c2NC2CCCCC2)cc1SC1CCCCC1 returned Six1-Eya2 inh inactive, CtBP-E1A blk inactive, Mito fusion act inactive and uPA generation inconclusive.
For COc1ccc(C)cc1NC(=O)CSc1ccc(-c2sc(C)nc2C)nn1 the results were Six1-Eya2 inh inactive, CtBP-E1A blk inactive, Mito fusion act inactive, MBNL1 CUG block inactive and uPA generation inactive.
Screening NC(=O)NC(=O)CC1S/C(=N/N=C2\CSC(=O)N2)NC1=O (stereo not given) returned Six1-Eya2 inh -90.4, CtBP-E1A blk -92.7, Mito fusion act inactive, MBNL1 CUG block inactive and uPA generation inactive.
COc1ccc(/C=N/Nc2nnc(-c3ncc[nH]3)c3ccccc23)cc1 was read as Six1-Eya2 inh inactive, CtBP-E1A blk inactive, Mito fusion act inactive, MBNL1 CUG block inactive and uPA generation inactive.
COc1cc2c(C#N)c(N3CCOCC3)nc(N)c2c(N)n1 was read as Six1-Eya2 inh inactive, CtBP-E1A blk inactive, Mito fusion act inactive, MBNL1 CUG block inactive and uPA generation inactive.
CC1CCCN(S(=O)(=O)c2cc(C(=O)NCCc3ccc(S(N)(=O)=O)cc3)ccc2Cl)C1 (stereo not given) was read as Six1-Eya2 inh inactive, CtBP-E1A blk inactive and uPA generation inconclusive.
`S=c1[nH]nc(-c2ccccn2)n1/N=C/c1ccc(Cl)cc1` gave Six1-Eya2 inh -75, CtBP-E1A blk inconclusive, Mito fusion act inactive and uPA generation inactive.
`O=C1C(NS(=O)(=O)c2cccs2)=C(N2CCN(Cc3ccccc3)CC2)C(=O)c2ccccc21` gave Six1-Eya2 inh -72, Mito fusion act inactive, MBNL1 CUG block inconclusive and uPA generation inactive.
For COc1ccc(-c2coc3c(C(=O)NCC(C)C)cccc23)c(C)c1 the results were Six1-Eya2 inh inactive and CtBP-E1A blk inactive.
`Nc1c(Cl)ncnc1N/N=C/c1ccc2ccccc2n1` gave Six1-Eya2 inh -80.4, CtBP-E1A blk -79.5, Mito fusion act inactive, MBNL1 CUG block inconclusive and uPA generation inactive.
For O=C1CCC[C@@H]2C[C@@]3(C[C@@H]4CCN1[C@H]24)Nc1cc(Cl)c(Cl)cc1NC3=NCc1ccccc1 the results were Six1-Eya2 inh inactive, CtBP-E1A blk inactive and uPA generation inconclusive.
`Cc1ccc(N2CCN(C(CCc3ccccc3)C(=O)Nc3c(C)cccc3C)CC2)cc1` (stereo not given) gave Six1-Eya2 inh inactive and CtBP-E1A blk inactive.
For CCCC(=O)NNc1c2ccccc2nc2ccccc12 the results were Six1-Eya2 inh inactive, CtBP-E1A blk inactive, Mito fusion act inactive and uPA generation inactive.
`O=C(Oc1cccc2cccnc12)c1ccc(Br)o1` gave Six1-Eya2 inh inactive, CtBP-E1A blk inactive, Mito fusion act inactive, MBNL1 CUG block inactive and uPA generation inactive.
`COc1ccc(OC)c(NC(=O)c2cccc(Cn3cc(Br)c([N+](=O)[O-])n3)c2)c1` gave Six1-Eya2 inh inactive, CtBP-E1A blk inactive, Mito fusion act inconclusive and uPA generation inactive.
CC(C)C[C@@H](CNCC(=O)[C@H](Cc1ccccc1)NC(=O)c1[nH]cnc1C(=O)N[C@@H](C)CN)NC(=O)c1nc[nH]c1C(=O)N[C@@H](C)C(=O)O was read as Six1-Eya2 inh inactive, CtBP-E1A blk inactive and uPA generation inactive.
`Cc1ccc(NC(=S)c2nc3ccccc3[nH]2)cc1` gave Six1-Eya2 inh -80.6, CtBP-E1A blk -72.1, Mito fusion act inactive, MBNL1 CUG block inconclusive and uPA generation inactive.
Screening CC(C)(C)NC(=O)CCN(/N=C/c1ccccc1F)C1=NS(=O)(=O)c2ccccc21 returned Six1-Eya2 inh inactive, CtBP-E1A blk inactive, Mito fusion act inactive, MBNL1 CUG block inactive and uPA generation inactive.

From PubChem BioAssay
